# Test results: the supplement of paper PMC8728848
# The sample as a whole holds a higher share of the strongest signals than the screen did.
# B1: LlpA (Arthrobacter sp) (protein)
# chain: MGSSHHHHHHSSGLVPRGSHMTLHPETALRPGAAATSPNSRYRLLYQTDGNLVLYGPDGPLWDSGTNGHGAGACIMQADGNLVLYGPNDEYVWDTETDNNPGSRLVIQDDGNAVIYRPDGSPLWATETCQPPGSADSHVLQSGSTLTPTHGIRSANGLYGLLYQTDGNLVFYGPDGPLWDSGTNGRGAGACIMQPDGNLVLYGPHDEYVWDTETDNNPGSRLVIQDDGNAVIYRPDGNPTWVTGTH
# Columns and labels:
# Experiment in all cases: glycan array binding signal (z-score within array); higher = stronger binding
# Conditions in all cases: glycan notation: IUPAC condensed, linker removed
# [1] = target: Fuc(a1-2)Gal(b1-3)GalNAc(a1-3)[Fuc(a1-2)]Gal(b1-4)Glc
# Method in brief: (§1)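 The Consortium for Functional Glycomics database supplied 3228 glycan arrays, of which those lacking an available protein sequence were dropped. The binding signal, a within-array Z-score, was averaged across arrays of the same protein sequence and across linkers. Negative scores can be read as non-binding.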
# [2] = target: Fuc(a1-2)Gal(b1-4)Fuc(a1-3)]GlcNAc(b1-2)Man(a1-3)[Fuc(a1-2)Gal(b1-4)[Fuc(a1-3)]GlcNAc(b1-2)Man(a1-6)]Man(b1-4)GlcNAc(b1-4)GlcNAc
# Method in brief: as §1
# [3] = target: Fuc(a1-2)Gal(b1-4)[Fuc(a1-3)]GlcNAc(b1-2)Man(a1-3)[Fuc(a1-2)Gal(b1-4)[Fuc(a1-3)]GlcNAc(b1-2)Man(a1-6)]Man(b1-4)GlcNAc(b1-4)[Fuc(a1-6)]GlcNAc
# Method in brief: as §1
# [4] = target: Fuc(a1-2)Gal(b1-4)[Fuc(a1-3)]GlcNAc(b1-3)Gal(b1-4)[Fuc(a1-3)]GlcNAc(b1-3)Gal(b1-4)[Fuc(a1-3)]GlcNAc
# Method in brief: as §1
# Fuc(a1-2)Gal6S(b1-4)Glc = target: Fuc(a1-2)Gal6S(b1-4)Glc
# Method in brief: as §1
# [5] = target: Fuc(a1-2)[Gal(a1-3)]Gal(b1-3)GalNAc(b1-3)Gal(a1-4)Gal(b1-4)Glc
# Method in brief: as §1
# [6] = target: Fuc(a1-2)[Gal(a1-3)]Gal(b1-4)[Fuc(a1-3)]Glc
# Method in brief: as §1
# [7] = target: Fuc(a1-2)[Gal(a1-3)]Gal(b1-4)[Fuc(a1-3)]GlcNAc
# Method in brief: as §1
# [8] = target: Fuc(a1-2)[GalNAc(a1-3)]Gal(b1-3)GlcNAc(b1-3)GalNAc
# Method in brief: as §1
# [9] = target: Fuc(a1-2)[GalNAc(a1-3)]Gal(b1-4)Glc
# Method in brief: as §1
# Fuc(a1-3)GlcNAc = target: Fuc(a1-3)GlcNAc
# Method in brief: as §1
# [10] = target: Fuc(a1-3)[Gal(b1-4)]GlcNAc6S
# Method in brief: as §1
# Gal(b1-3)Gal(b1-4)GlcNAc = target: Gal(b1-3)Gal(b1-4)GlcNAc
# Method in brief: as §1
# [11] = target: Gal(b1-3)GlcNAc(a1-6)Gal(b1-4)GlcNAc
# Method in brief: as §1
# [12] = target: Gal(b1-3)GlcNAc(b1-6)GalNAc
# Method in brief: as §1
# [13] = target: Gal(b1-4)GlcNAc(b1-2)Man(a1-3)[Gal(b1-4)GlcNAc(b1-2)Man(a1-6)]Man(b1-4)GlcNAc(b1-4)[Fuc(a1-6)]GlcNAc
# Method in brief: as §1
# [14] = target: Gal(b1-4)GlcNAc(b1-3)Gal(b1-4)GlcNAc
# Method in brief: as §1
# [15] = target: Gal(b1-4)GlcNAc(b1-3)Gal(b1-4)GlcNAc(b1-3)Gal(b1-4)GlcNAc(b1-2)[Gal(b1-4)GlcNAc(b1-3)Gal(b1-4)GlcNAc(b1-3)Gal(b1-4)GlcNAc(b1-6)]Man(a1-6)[Gal(b1-4)GlcNAc(b1-3)Gal(b1-4)GlcNAc(b1-3)Gal(b1-4)GlcNAc(b1-2)Man(a1-3)]Man(b1-4)GlcNAc(b1-4)[Fuc(a1-6)]GlcNAc
# Method in brief: as §1
# [16] = target: Gal(b1-4)GlcNAc(b1-3)Gal(b1-4)GlcNAc(b1-3)Gal(b1-4)GlcNAc(b1-3)Gal(b1-4)GlcNAc(b1-2)Man(a1-3)[Gal(b1-4)GlcNAc(b1-3)Gal(b1-4)GlcNAc(b1-3)Gal(b1-4)GlcNAc(b1-3)Gal(b1-4)GlcNAc(b1-2)Man(a1-6)]Man(b1-4)GlcNAc(b1-4)GlcNAc
# Method in brief: as §1
# [17] = target: Gal(b1-4)GlcNAc(b1-3)GalNAc
# Method in brief: as §1
# Gal(b1-4)GlcNAc6P = target: Gal(b1-4)GlcNAc6P
# Method in brief: as §1
# [18] = target: Gal3S(b1-4)[Fuc(a1-3)]Glc6S
# Method in brief: as §1
# GlcA(b1-6)Gal = target: GlcA(b1-6)Gal
# Method in brief: as §1
# [19] = target: GlcNAc(a1-3)Gal(b1-4)GlcNAc
# Method in brief: as §1
# [20] = target: GlcNAc(a1-4)Gal(b1-4)GlcNAc(b1-3)Gal(b1-4)Glc
# Method in brief: as §1
# [21] = target: GlcNAc(b1-2)Man(a1-3)[GlcNAc(b1-4)][GlcNAc(b1-2)Man(a1-6)]Man(b1-4)GlcNAc(b1-4)GlcNAc
# Method in brief: as §1
# [22] = target: GlcNAc(b1-2)[GlcNAc(b1-4)]Man(a1-3)[GlcNAc(b1-4)][GlcNAc(b1-2)[GlcNAc(b1-6)]Man(a1-6)]Man(b1-4)GlcNAc(b1-4)GlcNAc
# Method in brief: as §1
# [23] = target: GlcNAc(b1-3)Gal(b1-4)GlcNAc(b1-2)Man(a1-3)[GlcNAc(b1-3)Gal(b1-4)GlcNAc(b1-2)Man(a1-6)]Man(b1-4)GlcNAc(b1-4)[Fuc(a1-6)]GlcNAc
# Method in brief: as §1
binder,measurement,setting,value
B1,glycan array binding signal (z-score),[1],-0.605
same,glycan array binding signal (z-score),[2],1.72
same,glycan array binding signal (z-score),[3],1.97
same,glycan array binding signal (z-score),[4],-0.294
same,glycan array binding signal (z-score),Fuc(a1-2)Gal6S(b1-4)Glc,0.733
same,glycan array binding signal (z-score),[5],-0.344
same,glycan array binding signal (z-score),[6],-1.15
same,glycan array binding signal (z-score),[7],0.864
same,glycan array binding signal (z-score),[8],2.37
same,glycan array binding signal (z-score),[9],-0.96
same,glycan array binding signal (z-score),Fuc(a1-3)GlcNAc,-0.654
same,glycan array binding signal (z-score),[10],1.84
same,glycan array binding signal (z-score),Gal(b1-3)Gal(b1-4)GlcNAc,0.043
same,glycan array binding signal (z-score),[11],-0.211
same,glycan array binding signal (z-score),[12],-0.718
same,glycan array binding signal (z-score),[13],1.04
same,glycan array binding signal (z-score),[14],-0.238
same,glycan array binding signal (z-score),[15],0.644
same,glycan array binding signal (z-score),[16],-0.527
same,glycan array binding signal (z-score),[17],-0.295
same,glycan array binding signal (z-score),Gal(b1-4)GlcNAc6P,0.159
same,glycan array binding signal (z-score),[18],2.1
same,glycan array binding signal (z-score),GlcA(b1-6)Gal,0.793
same,glycan array binding signal (z-score),[19],0.79
same,glycan array binding signal (z-score),[20],0.389
same,glycan array binding signal (z-score),[21],-0.798
same,glycan array binding signal (z-score),[22],-0.159
same,glycan array binding signal (z-score),[23],0.596
